GLP1R inv ag = qHTS of GLP-1 Receptor Inverse Agonists (Inhibition Mode). Glucagon-like peptide 1 receptor (Homo sapiens), P43220. HEK293 GLP-1R CRE-luciferase, luminescence, 24 h; GLP-1R form is constitutively active. Potency, µM (titrated, usually from 38.3 µM), inactives show top-dose activity change, negative = inhibition, actives largely listed as inhibitors. hit rate 1.6% among 410,000. AID 624417, 2012; also: % is scaled to controls: 0 for no effect and ±100 for the full control effect; nearly all actives have a fitted effect of over 55% in size
Target sequence (P43220 whole entry, looked up): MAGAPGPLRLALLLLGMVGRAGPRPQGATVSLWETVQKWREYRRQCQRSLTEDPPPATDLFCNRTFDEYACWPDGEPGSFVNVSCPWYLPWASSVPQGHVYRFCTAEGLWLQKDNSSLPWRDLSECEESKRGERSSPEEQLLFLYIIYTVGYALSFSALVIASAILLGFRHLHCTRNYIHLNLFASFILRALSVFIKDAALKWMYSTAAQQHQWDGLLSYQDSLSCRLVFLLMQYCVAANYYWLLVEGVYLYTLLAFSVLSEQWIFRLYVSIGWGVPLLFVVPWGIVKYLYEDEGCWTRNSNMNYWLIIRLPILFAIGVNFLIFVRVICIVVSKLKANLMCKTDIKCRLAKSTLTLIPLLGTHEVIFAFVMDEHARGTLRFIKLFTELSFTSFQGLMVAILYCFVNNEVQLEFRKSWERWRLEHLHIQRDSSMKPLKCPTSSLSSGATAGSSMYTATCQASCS
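Cells are plated, allowed 12 hours at 37 deg C, then treated with compounds for 24 hr before luciferase detection reagent is added and luminescence is read after 12 min at room temperature. The HEK293 line carries constitutively active GLP-1R with a cAMP-responsive reporter.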
BRCA1 expr up = qHTS Assay to Identify Small Molecule Activators of BRCA1 Expression. MCF7-BRCA1-FFLuc reporter, luminescence, 48 h; response scale: scaled: vehicle 0%, 10 µM genistein 100%. Potency, µM (titrated, usually from 46.1 µM), inactives show top-dose activation, usual class: activators. hit rate 1.1% among 380,000. AID 624202, 2012; also: nearly all actives have a fitted effect of over 80% in size
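MCF7-BRCA1-FFLuc cells, 2000/well in phenol-red-free MEM, attached 2 h then treated 48 h at 37 C. Luciferase luminescence read 15 min after reagent; normalized to genistein maximum activation (10microM) and DMSO, concentration-response fitted.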
GLP1R ag = qHTS of GLP-1 Receptor Agonists; Glucagon-like peptide 1 receptor (Homo sapiens), P43220; HEK293 GLP-1R CRE-luciferase, luminescence, 4-6 h; cells express a hypersensitive GLP-1R form; Potency, µM (series often up to 45.6 µM), for inactives: at the highest dose activation, most hits filed as activators; hit rate 0.007% among 380,000; also: % of control where 0% means no effect
GLP1R cytotox = qHTS of GLP-1 Receptor Inverse Agonists: Cytotox Screen; HEK293 cAMP-luciferase reporter cells, luminescence, 24 h; Potency, µM (titrated, usually from 38.3 µM), for the others: at the highest dose activity change, negative = inhibition, most hits filed as inhibitors; hit rate 0.13% among 410,000;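 also: loss of luciferase light is scored as toxicity; % is scaled to controls: 0 for no effect and ±100 for the full control effect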
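Step one: seed cells (200 cells/uL, DMEM with 10% Nu serum, 1% pen-strep). Step two: 12-hour incubation at 37 deg C. Step three: pin 23 nL compound, incubate 24 hr. Step four: add luciferase reagent, read luminescence 12 min later.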
The depositor's hits bear a star; i = inactive; ? = inconclusive; · = no result given; [ ] = remark or other dose. The list is not random: actives were taken first. Their share in the collection is about 2.6%. Calls follow the shape of the dose curve; as a rule, active = well fitted curve in the direction sought with a large enough effect; inconclusive = small, poorly fitted or top-dose-only effect, or another doubt; inactive = no such curve, though single readings can be large; an effect the other way counts as inactive or inconclusive. Potency is read from the fitted curve at half-maximal effect.

SMILES | GLP1R inv ag | BRCA1 expr up | GLP1R ag | GLP1R cytotox
CC(C)c1ccc(NC(=O)CSC2=Nc3ccccc3C3=NC(CC(=O)NC4CCCCC4)C(=O)N23)cc1 (centres undefined) | 10µM* | · | · | -12%
Cc1ccc(NC2=Nc3ccccc3CC2)cc1 | ? | 1% | -17% | -18%
CC(C)CCOc1ccc(C(=O)NCC(c2ccco2)N(C)C)cc1 (centres undefined) | 7.9µM* | -2% | 17% | -2%
COc1ccccc1C(=O)Nc1ccc(Cc2ccncc2)cc1 | 11% | -22% | -6% | -10%
Nc1ccc2cc3[nH]c4cc(N)ccc4c3nc2c1 | ? | -76% | -5% | i
C/C(=N/NC(=O)c1cccs1)c1ccco1 | 5% | 13µM* | 1% | -11%
CN(CC(=O)Nc1ccccc1Cl)C(=O)c1ccc(N2CCCCCC2)c([N+](=O)[O-])c1 | ? | 39% | -6% | -8%
NC(=O)c1cccc(-c2ccnc3c2CC(C(=O)NCc2ccccc2)O3)c1 (centres undefined) | 5µM* | -38% | 1% | -27%
CC(=O)N1CCN(Cc2nc3ccc(Cl)cc3n2CCO)CC1 | 13% | 1% | 8% | 5%
Cc1cccc(NC(=O)CSc2nccn2Cc2ccc(F)cc2)c1C | ? | · | · | 5%
COc1ccccc1N1CCN(Cc2cc(Br)c(O)c3ncccc23)CC1 | ? | -76% | -7% | 1.1µM*
CC(=O)CSc1nc2ccccc2s1 | 24% | 13µM* | ? | 7%
O=C(CSc1ccc(Cl)cc1)N1CCN(c2ncc(C(F)(F)F)cc2Cl)CC1 | -26% | -51% | 0% | 6%
C[C@@H](O[C@H]1OCCN(Cc2n[nH]c(=O)[nH]2)[C@@H]1c1ccc(F)cc1)c1cc(C(F)(F)F)cc(C(F)(F)F)c1 | · | · | 5% | ·
CC(=O)N1CCCc2cc(S(=O)(=O)N3CCC(C(=O)N(Cc4ccccc4)C(C)C)CC3)ccc21 | 2% | · | · | 4%
O=C(Nc1cccc(S(=O)(=O)NC2=NCCC2)c1)c1ccccc1 | 5% | -13% | -2% | 8%
CNC(=O)CN(Cc1ccccc1)S(=O)(=O)c1ccc(Cl)cc1 | 13% | 4% | -1% | 4%
Cc1cccc(Oc2ccc(S(=O)(=O)N3CCCCC3)cc2N)c1 | 10µM* | -20% | 19% | -16%
COC(=O)CNC(c1ccccc1)c1cc(C)ccc1NC(=O)CNC(=O)OCc1ccccc1 (centres undefined) | ? | -43% | 7% | -23%
CCOc1ccc(NC(=O)CN(C)S(=O)(=O)c2ccc3[nH]c4c(c3c2)CCCC4)cc1 | 11µM* | · | · | -1%
COc1ccc(N2CCN(c3nccs3)CC2)cc1 | 4% | 11µM* | 9% | -1%
Cc1cccc(Nc2nnc(-c3ccc(C)c(S(=O)(=O)NCC4CCCO4)c3)c3ccccc23)c1 (centres undefined) | ? | · | · | 2%
C=CCNc1nc(-c2ccccc2)c(C(=O)OCC)cc1C#N | 5µM* | -67% | 25% | ?
CC(C)(C)C(=O)CSc1ncnc2c1cnn2Cc1ccccc1 | 3.5µM* | -15% | 21% | 1%
CCOCc1cc(CN2CCN(c3ccccc3OC)CC2)c(O)c2ncccc12 | 5µM* | · | · | -24%
SMILES | GLP1R inv ag | BRCA1 expr up | GLP1R ag | GLP1R cytotox
CCCCc1ccc(Nc2ncnc3nc[nH]c23)cc1 | -8% | 4.5µM* | 7% | -3%
O=C(Nc1ccc(Cl)cc1Cl)C1=Cc2ccccc2OC1 | -11% | 10µM* | -6% | 17%
CCN(c1ccccc1)c1ncnc2c1cnn2-c1ccccc1 | ? | 5µM* | ? | 1%
Cc1ccc(-c2ccc(/C=N/c3ncn[nH]3)o2)cc1Cl | 8.9µM* | -4% | -17% | ?
CCOC(=S)SCC(=O)Nc1nc(-c2ccccc2)cs1 | 0% | -79% | -3% | ?
Cc1ccc(S(=O)(=O)N2CCN(c3nc(-n4ccnc4)nc4ccccc34)CC2)cc1 | · | 30% | · | ·
Brc1ccccc1-n1nnc(-c2nccs2)n1 | -7% | 4.5µM* | 8% | 6%
COc1ccc(N2CC(NC(=O)c3ccc(S(=O)(=O)N4CCOCC4)cc3)CC2=O)cc1OC (centres undefined) | 14% | 4% | 0% | 0%
O=C(Cc1ccc(Cl)cc1)NCCc1ccc(F)cc1 | ? | -1% | 1% | -6%
Cn1cc(-c2cc3n(n2)CCC(=O)N3CCCC(=O)NCc2ccccc2)c2ccccc21 | ? | · | · | -26%
CCOc1ccc(NC(=O)CCc2c(C)nn(-c3ccc(N4CCCCC4)nn3)c2C)cc1 | ? | 11µM* | 7% | -14%
Cn1c(-c2ccccc2)cc2ccccc21 | -12% | -1% | 4% | -2%
CCCCC(=O)N(C)c1c(CC)nc2c(OCC=C(C)C)cccn12 | ? | -48% | 0% | -16%
O=C(Cc1ccccc1)Nc1ccc2c(c1)OC1(CCCC1)O2 | ? | 4µM* | 17% | -10%
COc1ccc(C(=O)Nc2ccc3c(c2)OCCO3)cc1 | 13µM* | -8% | -7% | -40%
Cc1ccc(S(=O)(=O)N(Cc2nc(-c3cccc(C)c3)no2)C2CCCCC2)cc1 | 10µM* | · | · | 38%
COCCNC(=S)N/N=C(\C)c1ccc(Cl)c(Cl)c1Cl | ? | 6% | 21% | 3.5µM*
Clc1ccc2[nH]c3c(c2c1)CNCC3 | 10µM* | -20% | -1% | -2%
Cc1cc(C)c(NC(=O)c2sc3nc(C)cc(C)c3c2N)c(C)c1 | 10% | -38% | -3% | -13%
CC(C)C1C(c2ccccc2)NC(c2ccccc2)CC1(O)c1ccc(F)cc1 (centres undefined) | 10µM* | -23% | 3% | ?
Cc1cccc(Nc2nc(N3CCCCC3)nc(N3CCCCC3)n2)c1 | ? | -24% | 3% | 0%
COc1cccc(C2CC(=O)Nc3c2c(=O)nc2c(C)cccn32)c1 (centres undefined) | 12% | 4% | 28% | 2%
Cc1ccc(/C(=C\CN2CCCC2)c2cccc(/C=C/C(=O)O)n2)cc1 | · | · | -3% | ·
Cc1ccc(-c2onc(C)c2C)cc1S(=O)(=O)N1CCOc2ccccc21 | ? | -44% | 13% | 24%
O=C(c1ccccc1F)N(Cc1nc2ccccc2c(=O)[nH]1)C1CCCC1 | 10µM* | -24% | -3% | ?
COc1cc(Cl)ccc1OCc1cc(C(=O)N2CCN(C)C(=O)[C@@H]2C)no1 | 14% | 10µM* | 2% | 3%
O=C(NCc1ccccc1)c1ccc(CN2CCC(Cc3ccccc3)CC2)cc1 | 10µM* | -20% | 7% | -13%
Nc1nc(N)c(-c2ccccc2)s1 | · | 23% | -4% | ·
O=C(Nc1cc2ccc(O)cc2oc1=O)c1ccc(F)cc1 | 22% | · | · | 1%
NC(=O)CSc1nnc(-c2ccccn2)n1Cc1ccco1 | 2% | -7% | 0% | 5%

Bioassay records: PubChem BioAssay, National Center for Advancing Translational Sciences (NCATS)
